# Measurements: the supplement of paper PMC12636033
# ± gives the standard deviation of the averaged measurements. Over roughly 33,000 sequences, “E-score (rank enrichment, -0.5 to 0.5)” has its median near -0.0043; the highest 2% begin near 0.24. What follows is part of a selection rich in the highest values, with near analogues and random picks from the rest.
# Tested on: 2Sp-muMax20 (muMax20 with two 2,6-bis(methyl)pyridine Cys staples)
# Test: PBM 8-mer E-score (E-score (rank enrichment, -0.5 to 0.5)); higher = stronger preferential binding
# Method: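 Protein binding microarray (universal PBM chip covering all 10-mers in fixed probe flanks) with chemically synthesized human Max(13-93) bHLH-LZ analogs (not full-length Max) bearing noncanonical residues (hArg, Tha, Aib, Nle at 65) and aromatic Cys staples. Read-out per 8-mer (and its reverse complement): E-score (rank-based enrichment, -0.5 to 0.5) and Z-score of median probe intensity.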
row,Sequence,PBM 8-mer E-score
1,GCCAGGGC,-0.343 ± 0.022
2,ATACCATA,0.249 ± 0.041
3,AGCGTGTA,0.1194 ± 0.0008
4,AGGACAAT,0.0666 ± 0.068
5,ATAATATG,0.185 ± 0.062
6,TTATTCAA,0.133 ± 0.037
7,CCACACTC,0.00608 ± 0.081
8,ACGCCCTA,-0.000715 ± 0.088
9,ACCCCAAT,0.248 ± 0.017
10,CAAGCCAC,-0.143 ± 0.044
11,CCGCCGCC,-0.00332 ± 0.019
12,AATCATGT,0.239 ± 0.04
13,GACCCCAC,0.131 ± 0.021
14,GCGGCAGA,-0.228 ± 0.049
15,TAGACATA,0.0769 ± 0.014
16,AAATGCTG,0.0946 ± 0.018
17,ACCGAGCT,-0.158 ± 0.00061
18,ACGTATAT,0.145 ± 0.039
19,GGAATACC,-0.138 ± 0.015
20,AACAATAA,0.134 ± 0.036
21,ATTGAAGA,0.237 ± 0.023
22,GCTGTATA,0.25 ± 0.021
23,AATGCAAC,0.136 ± 0.035
24,GAGAGACA,-0.174 ± 0.03

row,Sequence,PBM 8-mer E-score
1,CTAGTATA,0.219 ± 0.023
2,GACAATAC,0.144 ± 0.15
3,GTATTGAA,0.132 ± 0.089
4,CCAGAGCC,0.0426 ± 0.067
5,CATGCTTA,0.223 ± 0.018
6,AAAAAGCT,0.282 ± 0.011
7,CTGGGCGC,0.0231 ± 0.038
8,AACGCGTA,-0.0641 ± 0.026
9,ATACAGTA,0.259 ± 0.013
10,AATAATCA,0.0327 ± 0.025
11,AGAAACCG,-0.0327 ± 0.035
12,CCATGTAC,-0.0575 ± 0.098
13,ATTTAATA,0.243 ± 0.0082
14,TTACGTAA,0.2354 ± 0.0003
15,ATATTTTA,0.245 ± 0.02
16,GTGCAGTA,0.106 ± 0.039
17,GGGGCAAA,0.0419 ± 0.059
18,AGATTGGC,-0.253 ± 0.0034
19,CTCATGTC,-0.0319 ± 0.027
20,ATGGTATC,0.165 ± 0.011
21,GGCACCAA,0.0196 ± 0.084
22,AATTACCA,0.171 ± 0.012
23,AGCCTCTG,-0.079 ± 0.05
24,AGGCTAGA,-0.144 ± 0.033

row,Sequence,PBM 8-mer E-score
1,CCCCACCC,0.23 ± 0.1
2,CACACGTC,-0.0411 ± 0.069
3,AGTATATC,-0.0248 ± 0.067
4,GAAATAAC,-0.1 ± 0.05
5,CAAGCTGA,0.0436 ± 0.058
6,AAAATTAA,0.126 ± 0.057
7,GCGATGGA,-0.138 ± 0.0024
8,CAGCCCCC,-0.165 ± 0.099
9,GATTCACA,0.0451 ± 0.093
10,GCGTGCAC,0.204 ± 0.017
11,CTATATGC,0.159 ± 0.037
12,CAGATGTC,-0.0701 ± 0.0093
13,GTACGCAA,-0.0841 ± 0.033
14,AGTGTACA,0.138 ± 0.071
15,ACATAGAC,0.115 ± 0.034
16,CATGTTGA,0.244 ± 0.023
17,ACGTGCAA,0.212 ± 0.029
18,CATATAAA,0.323 ± 0.008
19,TCACCCAA,0.143 ± 0.0019
20,ACCCCAAG,0.167 ± 0.067
21,GCATGTGA,0.183 ± 0.082
22,AGTGGAAA,0.185 ± 0.0052
23,CGCATGCG,0.286 ± 0.02
24,GCGCCCCA,0.135 ± 0.0094

row,Sequence,PBM 8-mer E-score
1,TAAGGGTA,0.115 ± 0.039
2,ACATGTAT,0.277 ± 0.0074
3,TAAGACGA,0.118 ± 0.035
4,ACGTCCCG,-0.326 ± 0.046
5,GTATATTA,0.243 ± 0.0031
6,GTCCTTTA,-0.0713 ± 0.029
7,GGGAATGA,0.26 ± 0.057
8,ATATATAC,0.252 ± 0.015
9,ACATATCG,0.115 ± 0.042
10,CACGGCGC,-0.0163 ± 0.17
11,AGCGCTAA,-0.0615 ± 0.022
12,AAAGCTAT,0.0921 ± 0.032
13,CGAGGAAC,-0.084 ± 0.029
14,GTCGGCAC,-0.0877 ± 0.06
15,AAATCAGG,0.041 ± 0.025
16,ACCCCTTC,0.273 ± 0.015
17,GAGCCAGA,-0.216 ± 0.14
18,AAGCTGAT,0.294 ± 0.012
19,ATGTATCC,-0.111 ± 0.0078
20,CCGTCGAG,-0.0626 ± 0.0034
21,ATGTGTTC,-0.00117 ± 0.0014
22,GTATAAGA,0.171 ± 0.024
